Test results as given in PubChem BioAssay (NCATS).
Records with an inconclusive call do not appear. Values without a mark were called inactive. Calls follow the shape of the dose curve; as a rule, active = well fitted cell-killing curve with a large enough effect; inconclusive = small, poorly fitted or top-dose-only effect; inactive = flat fitted curve, though single readings scatter.

Assay: Cellular viability qHTS for adrenocortical cancer (ACC) cell line NCI-H295R (AID 1963990);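 also: 0% = DMSO only wells and -100% = full killing with cytotoxic reference compound; nearly all actives have a fitted effect of over 60% in size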
Details: CellTiter-Glo ATP luminescence, 48 h; series mostly up to 46.1 µM; activity change, negative = viability loss: at the top concentration
In short: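 Readout: CellTiter-Glo luminescence, 20 min RT. Exposure: 48 h, 37C/5% CO2. Cells: NCI-H295R, ITS-DMEM serum-free. Range: up to 46 uM. Analysis: 4PL fit, IC50 plus efficacy.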

Structure (SMILES) | activity change, negative = viability loss
CC(=O)[C@H]1CC[C@H]2[C@@H]3CC[C@H]4C[C@](C)(O)CC[C@]4(C)[C@H]3CC[C@]12C | -3.49%
CCCC(C)C1(CC)C(=O)N=C(S)NC1=O (centres undefined) | -9.71%
CNC(=O)Oc1cccc2ccccc12 | -1.43%
CN1CCC(N(Cc2ccccc2)c2ccccc2)CC1 | -25.6%
